Laboratory results: ChEMBL document CHEMBL1201862, “PubChem BioAssay data set” (2004)
The campaign covered roughly 400,000 compounds. About 2,100 (0.53%) were called active. Another 14% or so got no clear call; they are omitted. How the calls were made is not given here. Shown is part of a subset that was picked to be rich in actives.

These molecules were tested against Ataxin-2 (Homo sapiens) (UniProt Q99700) (assay: qHTS for Inhibitors of ATXN expression.).
Format: functional

Chain of Ataxin-2 (Homo sapiens) (Q99700 whole entry): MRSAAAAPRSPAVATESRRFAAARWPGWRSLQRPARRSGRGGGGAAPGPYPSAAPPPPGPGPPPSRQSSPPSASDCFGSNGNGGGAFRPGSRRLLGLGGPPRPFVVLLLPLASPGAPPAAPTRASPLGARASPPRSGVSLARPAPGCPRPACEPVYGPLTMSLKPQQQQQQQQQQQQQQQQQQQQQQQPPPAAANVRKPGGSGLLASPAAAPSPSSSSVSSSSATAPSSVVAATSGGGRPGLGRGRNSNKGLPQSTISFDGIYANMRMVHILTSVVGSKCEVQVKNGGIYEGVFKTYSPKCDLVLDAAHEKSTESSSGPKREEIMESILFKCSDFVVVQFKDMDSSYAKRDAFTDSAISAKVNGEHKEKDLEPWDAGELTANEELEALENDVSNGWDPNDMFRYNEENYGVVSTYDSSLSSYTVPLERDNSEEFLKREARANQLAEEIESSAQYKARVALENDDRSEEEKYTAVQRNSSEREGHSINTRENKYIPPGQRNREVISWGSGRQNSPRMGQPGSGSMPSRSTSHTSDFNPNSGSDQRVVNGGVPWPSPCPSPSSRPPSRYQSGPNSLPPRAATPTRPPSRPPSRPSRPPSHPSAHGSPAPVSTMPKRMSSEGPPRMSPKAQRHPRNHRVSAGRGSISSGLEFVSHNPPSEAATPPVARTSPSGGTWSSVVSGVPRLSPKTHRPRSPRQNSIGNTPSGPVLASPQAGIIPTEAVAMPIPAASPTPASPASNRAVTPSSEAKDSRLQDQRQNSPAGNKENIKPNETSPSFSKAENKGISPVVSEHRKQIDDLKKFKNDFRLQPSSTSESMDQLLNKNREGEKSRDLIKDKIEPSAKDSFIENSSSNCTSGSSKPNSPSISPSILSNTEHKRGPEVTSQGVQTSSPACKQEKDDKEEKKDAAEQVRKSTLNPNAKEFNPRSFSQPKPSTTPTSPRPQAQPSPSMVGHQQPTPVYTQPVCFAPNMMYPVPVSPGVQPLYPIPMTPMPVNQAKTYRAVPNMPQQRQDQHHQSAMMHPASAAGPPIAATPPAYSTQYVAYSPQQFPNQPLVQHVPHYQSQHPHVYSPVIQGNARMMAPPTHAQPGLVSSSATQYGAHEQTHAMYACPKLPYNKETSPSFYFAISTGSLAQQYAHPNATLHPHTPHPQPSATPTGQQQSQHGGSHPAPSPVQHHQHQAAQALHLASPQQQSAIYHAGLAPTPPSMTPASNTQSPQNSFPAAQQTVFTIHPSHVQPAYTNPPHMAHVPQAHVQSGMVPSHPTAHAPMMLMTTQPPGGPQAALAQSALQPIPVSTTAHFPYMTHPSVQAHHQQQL

| Compound | Potency |
| --- | --- |
| CC(C)N(C(=O)CS(=O)(=O)c1ccc(Cl)c(Cl)c1)C(C)C | inactive |
| CCOc1ccc(S(=O)(=O)NCC(c2ccc3c(c2)OCO3)N2CCN(C)CC2)cc1 (stereo not given) | inactive |
| Cc1cc(C)c(S(=O)(=O)Nc2cccc(C(=O)O)c2)cc1S(=O)(=O)Nc1cccc(C(=O)O)c1 | inactive |
| CCc1nnc(NS(=O)(=O)c2ccc(NC(=O)c3cccc(Cl)c3)cc2)s1 | inactive |
| Cc1c(O)c(CN2CCCC2)cc2c3c(c(=O)oc12)CCC3 | inactive |
| CCN(CC)S(=O)(=O)c1cccc(C(=O)N/N=C(\C)c2ccc(O)cc2O)c1 | inactive |
| COC/C=C/C1=CC2=CC(=O)C(C)(OC(=O)c3cnc4ccccc4n3)C(=O)C2=CN1Cc1ccccc1 (stereo not given) | 12.6 µM (active) |
| CC(C)(C)C(=O)Nc1ccc(C(=O)Nc2cccc(Oc3ccc(C(=O)O)c(C(=O)O)c3)c2)cc1 | inactive |
| O=C(O)c1ccc(-c2ccc(/C=C3\NC(=O)N(Cc4ccc(Cl)cc4)C3=O)o2)cc1Cl | inactive |
| CCn1c(=N)c(C(=O)NCCCOC)cc2c(=O)n3cccc(C)c3nc21 | inactive |
| O=S(=O)(Nc1cccc(Cl)c1)c1ccc2[nH]c3c(c2c1)CCCCCC3 | 31.6 µM (active) |
| CN(C(=O)CN1C(=O)c2cccc(N)c2C1=O)C1CCCCC1 | inactive |
| O=C(C=Cc1ccccc1F)c1ccccc1 | 31.6 µM (active) |
| CC(=O)c1ccc(N2C(=O)[C@@H]3[C@H](C2=O)[C@H]2c4ccccc4C=NN2[C@@H]3C(C)=O)cc1 | inactive |
| COc1ccc(Cl)cc1C(=O)Nc1ccc2nc(Nc3cccc(Cl)c3)cc(C)c2c1 | inactive |
| Cc1oc2ccc(O)c(CN3CCCC3)c2c1C(=O)Nc1ccc(C(C)C)cc1 | 15.8 µM (active) |
| COCCOC(=O)c1c(N)n(CCCN2CCOCC2)c2nc3ccccc3nc12 | inactive |
| COc1ccc(S(=O)(=O)Nc2ccc(-n3cccc3)cc2)cc1 | inactive |
| Clc1ccc(-c2noc(/C=C/c3ccccc3)n2)cc1 | inactive |
| O=c1c2ccccc2nc(/C=C/c2c[nH]c3ccccc23)n1CCO | inactive |
| COc1ccc(-c2nc3ccc(C)cn3c2Cc2cccc(Cl)c2)cc1OC | 35.5 µM (active) |
| CCCCCCN1C[C@@H](n2cc(-c3ccc(F)cc3)nn2)[C@H](O)C[C@@H]1c1ccc(OC)cc1 | 35.5 µM (active) |
| COCCN(Cc1ccccc1)C(=O)c1ccc(C(=O)c2ccccc2)cc1 | inactive |
| COc1cc(/C=C2\CCC/C(=C\c3ccc(O)c(OC)c3)C2=O)ccc1O | 35.5 µM (active) |
| Cc1ccc(Sc2ncccc2C(=O)N(C)Cc2cccs2)c(C)c1 | inactive |
